Results: PubChem BioAssay AID602438 (Sanford-Burnham Center for Chemical Genomics, 2012)
Out of some 360,000 compounds screened, about 3,100 (0.86%) were called active. Only a selection was taken, and actives are over-represented in it overall. Unmarked numbers belong to inactive results.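 Rule for the calls: active = inhibition or corrected inhibition above about 18%, plus a signal ratio from 0.5 to 1.5 (limit read from the data, passing the limit was not always enough); inactive = the rest.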

Molecular target: Neuropilin-1 (Homo sapiens) (UniProt O14786)
Sequence (O14786 whole entry, looked up): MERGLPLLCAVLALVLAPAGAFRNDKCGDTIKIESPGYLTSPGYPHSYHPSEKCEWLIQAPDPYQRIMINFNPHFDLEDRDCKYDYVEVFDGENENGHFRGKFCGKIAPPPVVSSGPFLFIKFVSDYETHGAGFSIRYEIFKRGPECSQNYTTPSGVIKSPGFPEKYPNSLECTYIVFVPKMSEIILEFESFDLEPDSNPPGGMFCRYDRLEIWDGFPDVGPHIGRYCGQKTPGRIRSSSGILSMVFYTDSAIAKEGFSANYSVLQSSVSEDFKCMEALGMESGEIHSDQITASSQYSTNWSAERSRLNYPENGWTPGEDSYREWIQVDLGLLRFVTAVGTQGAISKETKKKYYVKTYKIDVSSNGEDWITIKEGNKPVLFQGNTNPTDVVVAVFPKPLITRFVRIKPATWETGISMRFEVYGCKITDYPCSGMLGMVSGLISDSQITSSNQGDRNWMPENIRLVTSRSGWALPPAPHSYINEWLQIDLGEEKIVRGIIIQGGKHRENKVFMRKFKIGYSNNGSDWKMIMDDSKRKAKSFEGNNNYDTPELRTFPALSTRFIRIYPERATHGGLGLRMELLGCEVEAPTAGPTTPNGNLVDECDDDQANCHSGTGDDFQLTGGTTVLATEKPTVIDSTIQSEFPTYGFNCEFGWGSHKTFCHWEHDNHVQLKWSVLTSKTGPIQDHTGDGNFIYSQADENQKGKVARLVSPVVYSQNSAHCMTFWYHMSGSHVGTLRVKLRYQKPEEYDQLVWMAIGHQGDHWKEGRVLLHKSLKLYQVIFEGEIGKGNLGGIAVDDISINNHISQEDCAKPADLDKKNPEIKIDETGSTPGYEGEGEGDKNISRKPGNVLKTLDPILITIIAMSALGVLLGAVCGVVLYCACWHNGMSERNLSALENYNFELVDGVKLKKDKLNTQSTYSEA
Assay: modulators of CendR peptide binding to NRP-1, primary screen, biochemical, fluorescence polarization, uHTS (AID 602438)
Conditions: FAM-RPARPAR peptide binding to NRP-1, fluorescence polarization; at 25 µM; hits give high values

SMILES	inhibition
Cc1noc(C)c1CSc1nnc2ccc3ccccc3n12	10.5%
COc1ccc(OCC(=O)NCCc2ccc(S(N)(=O)=O)cc2)cc1	-12.6%
N#Cc1cccc(CN2CCC(=O)N([C@H](CO)c3ccccc3)CC2)c1	9.5%
O=C(COC(=O)c1ccccn1)NNC(=O)c1ccc([N+](=O)[O-])cc1	2.2%
Cc1n[nH]c(C)c1S(=O)(=O)N1CCCC(C(=O)NCC2COc3ccccc3O2)C1 (stereo not drawn)	6.3%
COc1ccc(N2CCN(C(=O)[C@@H](NC(=O)c3cc(OC)cc(OC)c3)C(C)C)CC2)cc1	4%
O=C(/C=C/Nc1ccccc1)c1cnc(-c2ccccc2)s1	5.7%
O=C(c1ccc(F)cc1)C1CCN(Cc2cn[nH]c2-c2ccccc2)CC1	-10.4%
CCOC(=O)CSc1ccccn1	2.8%
CC1CCCN(C(=O)c2ccc3c(c2)C(=O)N(CCC2=CCCCC2)C3=O)C1 (stereo not drawn)	9.2%
COc1ccc(CN2C3CCCC2CC(NC(=O)c2cccc(F)c2)C3)cc1 (stereo not drawn)	-2.7%
CN1CCN(c2cc3c(cc2F)c(=O)c(C(=O)O)cn3CCF)CC1	11.3%
O=C(Cc1ccccc1Cl)N1CCN(c2ccccn2)CC1	-9.5%
CCNC(=O)COC(=O)/C=C/c1c(C)nn(Cc2cccc(OC)c2)c1Cl	-6.8%
COc1ccc2c(c1)C(NS(=O)(=O)OCC(Cl)(Cl)Cl)CCC2 (stereo not drawn)	20.7% (active)
CNc1nc(=O)n(C2CCCO2)cc1C (stereo not drawn)	-12.3%
Cn1c(CCC(=O)Nc2ccccc2F)nnc1SCC(=O)Nc1ccccc1Cl	-3.9%
CCOC(=O)C1=C(c2ccccc2)NC(=O)NC1c1cc(OC)c(OC)cc1OC (stereo not drawn)	-1.4%
Cc1coc2c(O)cc3c(c12)OC1(N2CCCCC2)C(=O)NCCCC31 (stereo not drawn)	26.1% (active)
COCCN(C(=O)COC(=O)Cc1cccc(OC)c1)c1c(N)n(Cc2ccccc2)c(=O)[nH]c1=O	3.8%
O=C(OCc1ccccc1)N1CCC2CC1c1cc(N3CCN(S(=O)(=O)c4cc(Cl)cc(Cl)c4)CC3)ccc12 (stereo not drawn)	7.8%
Cc1nc2ccc(C(=O)N(C)CC3CCCN(CCc4ccc(Cl)cc4)C3)cc2[nH]1 (stereo not drawn)	8.8%
COc1ccc(CC(=O)OC(C)C(=O)Nc2ccc(S(N)(=O)=O)cc2)cc1 (stereo not drawn)	-4.6%
CCOC(=O)N1CCC(N(CCOC)C(=O)Nc2ccc(C)c(C)c2)CC1	-9.1%

SMILES	inhibition
COc1cccc(-n2cc3c(c2-c2ccccc2)c(=O)n(C)c(=O)n3C)c1	-0.7%
CCc1nnc(NC(=O)CSc2nnc(COc3ccc(C#N)cc3)n2-c2ccccc2)s1	0.5%
N/C(=N\OC(=O)Cc1ccc([N+](=O)[O-])cc1)c1ccccn1	-0.7%
Cc1ccc([C@@H]2CC=C(C(=O)O)[C@H](c3cccc(Cl)c3)N2S(=O)(=O)c2ccc(C)cc2)cc1	-10.9%
CC(C)Cc1nc(Nc2ccc(S(=O)(=O)N3CCCC3)cc2)c2nnn(Cc3ccccc3)c2n1	-9.8%
C=CCn1nc(-c2ccccc2)c2c(C)onc2c1=O	-1.4%
CCOC(=O)C1=CCC(c2ccc(F)cc2)N(S(=O)(=O)c2ccc(C)cc2)C1 (stereo not drawn)	19.9% (active)
CCOC(=O)N1CCN(C(=O)C(C)NC(=O)c2ccco2)CC1 (stereo not drawn)	5.9%
CCN(CC(=O)Nc1ccc(OC)cc1)C(=O)c1ccc(=O)n(Cc2ccccc2)n1	4.7%
COc1ccc(Cl)cc1S(=O)(=O)N1CCC(O)(c2ccc(Cl)cc2)CC1	3%
COc1ccccc1CNC(=O)C1Cc2ccccc2C(=O)O1 (stereo not drawn)	-8.4%
COC(=O)c1onc(-c2c(OC)cc(OC)cc2OC)c1C(=O)OC	2.6%
CCOCCC(=O)Nc1ccc2c(c1)c(=O)n(C)n2-c1ccc2ccccc2c1	-1.8%
CCOC(=O)c1cc(NC(=O)c2ccc(Cl)cc2)c(=O)oc1-c1ccccc1	24.4% (active)
CCC(C(=O)OC)n1cnc2scc(-c3ccc(C)cc3)c2c1=O (stereo not drawn)	91.3% (active)
Cc1cccc(C)c1NC(=O)CN1CCN(c2ccc(F)cc2)CC1	19.5% (active)
CCOC(=O)N1CCN(C(=O)c2nn(-c3ccc(C)cc3)c(=O)c3c2c2ccccc2n3C)CC1	17.7% (active)
CCN(Cc1ccccc1)S(=O)(=O)c1cc(C(=O)O)ccc1OC	13.4%
CCOC(=O)/C=C/c1ccc(C(F)(F)F)cc1S(=O)(=O)NC(C)(C)C	26.8% (active)
CC1=C(C(N)=O)C(c2ccc(F)cc2)n2nc(CCCO)nc2N1 (stereo not drawn)	6.8%
CCCOc1ccc(/C(O)=C2/C(=O)C(=O)N(CCN(C)C)C2c2ccc(OC)c(OC)c2)cc1 (stereo not drawn)	1.7%
COCCNC(=O)C1C(=O)Nc2ccccc2C(=O)N1c1ccc2c(c1)OCCO2 (stereo not drawn)	-11.4%
Cc1cccc(C)c1NC(=O)C(c1ccc(C(F)(F)F)cc1)n1c(=O)c(-c2ccco2)nc2ccccc21 (stereo not drawn)	-67%
Cc1coc2c1c(C)cc1oc(=O)c(CC(=O)NCC(=O)N[C@H](C(=O)O)C(C)C)c(C)c12	-3.3%
